Assay outcomes (PubChem)
The list is not random: actives were taken first. Their share in the collection is about 8.1%.
Hedgehog inh – Hedgehog pathway signaling inhibitors, primary screen, luminescence, Shh-LIGHT2 cells, Gli-luciferase | actives 2.1% (n = 22,000) | Shh-LIGHT2 Gli-luciferase reporter, 30 h | inhibition, % (test concentration not listed);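 active = mean inhibition across valid replicates above about 65%, limit read from the data; inconclusive = mean under the limit, yet half or more replicates past it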;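 also: pathway switched on by Shh-conditioned medium diluted 1 in 25 in low serum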
NOMO-1 viab – NOMO-1 AML cell viability reduction, primary screen, STK33 inhibitor project, CellTiter-Glo luminescence; NOMO-1 AML viability, 72 h; inhibition, % (test concentration not listed); actives 7.5% (n = 37,000); AID 2330, 2010; in the data active = inhibition above about 80%; inconclusive = no clear call, values can overlap the other calls
PD-1 reverse act – activators reversing PD-1 mediated T-cell inhibition, primary screen, luminescence, primary human CD4 T cells, PD-L1 beads; CellTiter-Glo 96 h; activation, % (no concentration beside the values); 29,000 tested, under 10 active; call rule not given here
MITF inhib – inhibitors of MITF, primary screen, MITF inhibitor project, cell-based, luminescence; AID 2240, 2010; actives 0.28% (n = 37,000); inhibition, % (no concentration beside the values); TRPM1 promoter luciferase, 24 h; in the data active = inhibition above about 85%; inconclusive = no clear call, values can overlap the other calls; inactive = below about 68%;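 also: human melanocyte line stably carrying TRPM1 promoter luciferase reporter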
Large screens that a line does not name were inactive.

O=C1C(Nc2ccccc2)=CC(=O)c2ncccc21	Hedgehog inh 94, NOMO-1 viab 142, MITF inhib 97
COc1ccc(CCNC(=S)Nc2ccncc2)cc1OC	NOMO-1 viab 113.0 (no result: Hedgehog inh)
C=CCn1c(SCC(=O)O)nnc1-c1cccc(C)c1	none (no result: Hedgehog inh)
COc1ccc(CN(C)C[C@H]2Oc3ccc(NS(=O)(=O)c4cccs4)cc3C(=O)N([C@@H](C)CO)C[C@@H]2C)cc1	none
COc1ccc(OC)c(S(=O)(=O)N(C)CC(=O)N2CCOCC2)c1	none (no result: Hedgehog inh)
NC(=S)Cc1ccc(Cl)cc1Cl	none
C[C@H]1CN([C@@H](C)CO)C(=O)Cc2cc(NC(=O)Nc3cccc4ccccc34)ccc2O[C@H]1CN(C)S(=O)(=O)c1cn(C)cn1	none (no result: PD-1 reverse act)
CN1CCN(C(c2ccccc2)c2ccccc2)CC1	none
C[C@@H]1CN([C@H](C)CO)C(=O)c2cc(NS(=O)(=O)c3ccc(F)cc3)ccc2O[C@H]1CN(C)Cc1ccc(C(F)(F)F)cc1	NOMO-1 viab 81 (no result: Hedgehog inh)
C[C@@H]1CN([C@@H](C)CO)C(=O)Cc2cc(NC(=O)Nc3cccc4ccccc34)ccc2O[C@@H]1CN(C)C(=O)Nc1ccc(C(F)(F)F)cc1	NOMO-1 viab 107.3
NC(=O)CSc1nnc(Cc2ccccc2)n1-c1ccc(Cl)cc1	none (no result: Hedgehog inh)
O=C1NC(=O)c2cc(-c3ccccc3)ccc21	none
C[C@H](CO)N1C[C@H](C)[C@H](CN(C)C(=O)Nc2ccc(C(F)(F)F)cc2)Oc2ccc(NC(=O)Cn3cnnn3)cc2CC1=O	none (no result: PD-1 reverse act)
C[C@@H]1CN([C@H](C)CO)C(=O)Cc2cc(NC(=O)Cc3cn(C)c4ccccc34)ccc2O[C@@H]1CN(C)CC1CC1	none (no result: Hedgehog inh)
C[C@@H]1CN([C@H](C)CO)C(=O)c2cc(NC(=O)Nc3ccc(F)cc3)ccc2O[C@H]1CN(C)C(=O)Nc1ccc(C(F)(F)F)cc1	none
COC(=O)C1c2c(oc3cc(CO)cc(O)c3c2=O)C=CC1O (stereo unspecified)	NOMO-1 viab 107
O=C(O)C(Oc1ccc2c(-c3ccccc3)cc(=O)oc2c1)c1ccccc1 (stereo unspecified)	none (no result: Hedgehog inh, PD-1 reverse act)
C[C@H]1CN([C@@H](C)CO)C(=O)Cc2cc(NC(=O)Nc3cccc4ccccc34)ccc2O[C@@H]1CN(C)Cc1ccc(C(F)(F)F)cc1	NOMO-1 viab 124.9 (no result: PD-1 reverse act)
C[C@H](CO)N1C[C@H](C)[C@@H](CN(C)C(=O)NC2CCCCC2)Oc2c(NC(=O)CCCCCC(=O)Nc3ccccc3N)cccc2C1=O	none (no result: Hedgehog inh)
COC1CC(O[C@H]2CC[C@]3(C)C4CC[C@@]5(C)C(=O)[C@]4(CC[C@@H]3C2)CC[C@@H]5C2=CC(=O)OC2)OC(C)C1OC1OC(COC2OC(CO)C(O)C(O)C2O)C(O)C(O)C1O (stereo partly specified)	NOMO-1 viab 111
CC[n+]1c(C=C2C=C(C)CC(C)C2)sc2ccccc21 (stereo unspecified)	NOMO-1 viab 126
C[C@@H]1CN([C@H](C)CO)C(=O)c2cc(NC(=O)Nc3ccccc3)ccc2O[C@H]1CN(C)Cc1ccc(-c2ccccc2)cc1	NOMO-1 viab 116.2 (no result: Hedgehog inh)
COc1ccccc1NC(=O)c1ccc(NS(=O)(=O)c2cccc3cccnc23)cc1	none (no result: Hedgehog inh, PD-1 reverse act)
C[C@H]1CN([C@@H](C)CO)C(=O)Cc2cc(NC(=O)Nc3cccc4ccccc34)ccc2O[C@@H]1CN(C)Cc1ccc(C(=O)O)cc1	none
CC1(C)CC[C@]2(C(=O)OC3OC(CO)C(O)C(O)C3O)CC[C@]3(C)C(=CCC4[C@@]5(C)CC[C@H](OC6OC(C(=O)O)C(O)C(O)C6O)C(CO)(CO)C5CC[C@]43C)[C@@H]2C1 (stereo partly specified)	NOMO-1 viab 119.9
COc1cc2c(cc1OC)[C@@H]1C(=O)c3ccc4c(c3O[C@@H]1CO2)C=CC(C)(C)O4	MITF inhib 99.5 (no result: PD-1 reverse act)
Cc1cc(=O)[nH]c(SCCCOc2ccc([N+](=O)[O-])cc2)n1	none (no result: Hedgehog inh)
CC1(C)CC[C@@]2(C(=O)O[C@@H]3O[C@H](CO)[C@@H](O)[C@H](O)[C@H]3O)C(C1)C1=CCC3[C@@]4(C)CC[C@@H](O[C@@H]5O[C@H](C(=O)O)[C@@H](O[C@@H]6OC[C@@H](O)[C@H](O)[C@H]6O)[C@H](O)[C@H]5O)C(C)(C)C4CC[C@@]3(C)[C@]1(C)C[C@H]2O (stereo partly specified)	none
C[C@H](CO)N1C[C@H](C)[C@@H](CN(C)Cc2ccc(Oc3ccccc3)cc2)Oc2ccc(NC(=O)Nc3ccc(F)cc3)cc2C1=O	none
CC1CCC/C=C2\C(=O)C=CC3OC(/C=C/C=C/C=C/C(=O)O)=C(C(=O)O1)C23 (stereo unspecified)	NOMO-1 viab 122
CCOC(=O)c1nonc1N	none
C/C(=C\C=C\C(C)C)CC/C=C(\C)CCOc1c(O)cc2c(c1O)CNC2=O	none
C[C@@H]1CCCCO[C@@H](CN(C)C)[C@@H](C)CN([C@H](C)CO)C(=O)c2cc(NC(=O)c3ccccc3)ccc2O1	NOMO-1 viab 122.6 (no result: PD-1 reverse act)
C[C@H]1CN([C@@H](C)CO)C(=O)Cc2cc(NC(=O)Nc3ccc4c(c3)OCO4)ccc2O[C@@H]1CN(C)Cc1ccc(C(=O)O)cc1	none
COc1cc(CCC(O)CC(=O)CCc2ccc(O)cc2)ccc1O (stereo unspecified)	none (no result: NOMO-1 viab, PD-1 reverse act, MITF inhib)
C[C@H](CO)N1C[C@H](C)[C@@H](CN(C)CC2CC2)Oc2ccc(NS(=O)(=O)c3ccc(Cl)cc3)cc2C1=O	none (no result: Hedgehog inh, PD-1 reverse act)
CC(C)NC(=O)Nc1cccc2c1O[C@@H](CN(C)S(=O)(=O)c1ccc(Cl)cc1)[C@@H](C)CN([C@@H](C)CO)C2=O	Hedgehog inh 95.6
Cc1ccc(S(=O)(=O)Nc2ccc3c(c2)CC(=O)N([C@@H](C)CO)C[C@H](C)[C@@H](CN(C)S(=O)(=O)c2ccc(C)cc2)O3)cc1	none
Cc1ccc(S(=O)(=O)N(C)C[C@@H]2Oc3ccc(NC(=O)C4CCCCC4)cc3C(=O)N([C@@H](C)CO)C[C@@H]2C)cc1	none (no result: Hedgehog inh)
COC(=O)c1cccc(C(=O)Nc2cnc3ccccc3c2)n1	NOMO-1 viab 123.4
